Test systems include HCT-15 colon; HT29 colon; SNB-19 CNS; U251 CNS; PC-3 prostate; SK-MEL-5 melanoma; LOX IMVI melanoma; SK-MEL-28 melanoma; UACC-62 melanoma.
Experiment in all cases: NCI-60 one-dose screen, 48 h (100 = growth as untreated, 0 = no growth, -100 = all killed)
Common to all, as to settings: 10 µM unless noted

About 83,000 compounds went through this panel and 20% of them were active in at least one assay; those are over-represented in the sample as a whole.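 For each line, cells grew in 96-well plates with the test compound present at a single concentration for 48 hours.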 A number with no mark means an inactive call. The source made the active and inactive calls. How the source made its calls: active means growth percent below 10; inactive means the rest.

For `Cc1ccc[n+](CC(=O)c2cccc3ccccc23)c1`, the growth in the experiment with HCT-15 colon is 102%; in the experiment with HT29 colon, 102%; in the experiment on SNB-19 CNS, 107%; in the experiment on U251 CNS it was 106%; with PC-3 prostate, 101%; in the experiment with SK-MEL-5 melanoma, 99.7%. Further, the growth with LOX IMVI melanoma was 104%; in the experiment on SK-MEL-28 melanoma, 105%.

Consider `COC1=C(OC)C(=O)C=CC1=O`, for which the growth in the experiment on HCT-15 colon was 108%; in the experiment on HT29 colon it was 95.4%; in the experiment with SNB-19 CNS, 108%; in the experiment on U251 CNS it was 107%; in the experiment on PC-3 prostate it was 92.7%; with SK-MEL-5 melanoma, 111%. The growth was 94.1% with UACC-62 melanoma, 100% in the experiment on LOX IMVI melanoma and 120% in the experiment on SK-MEL-28 melanoma.

For `CC(=O)Oc1ccc(C(OC(C)=O)OC(C)=O)cc1`, the growth was 102% with HCT-15 colon; 99.8% with HT29 colon; 104% in the experiment on SNB-19 CNS; 106% in the experiment on U251 CNS; 104% in the experiment on PC-3 prostate; 105% in the experiment with SK-MEL-5 melanoma. Further, the growth with UACC-62 melanoma was 101%; with LOX IMVI melanoma, 99.2%; in the experiment on SK-MEL-28 melanoma, 107%.

On to `OCc1cnccc1NC12CC3CC(CC(C3)C1)C2`, for which the growth in the experiment on HCT-15 colon was 103%; with HT29 colon, 88.7%; with SNB-19 CNS it was 101%; in the experiment with PC-3 prostate, 102%; in the experiment on SK-MEL-5 melanoma, 98.3%; in the experiment with UACC-62 melanoma, 104%. Also, the growth in the experiment on LOX IMVI melanoma was 96.7%; in the experiment with SK-MEL-28 melanoma, 105%.

On to `O=S1(=O)N(CCNc2nccc(-c3c(-c4cccc(O)c4)nc4sccn34)n2)CCN1Cc1ccccc1`, for which the growth in the experiment on HCT-15 colon was 55.7%; in the experiment with HT29 colon, 37%; in the experiment with SNB-19 CNS, 113%; in the experiment with PC-3 prostate it was 63%; in the experiment with SK-MEL-5 melanoma, 30.6%; with UACC-62 melanoma, 20.7%. Moreover, the growth in the experiment on LOX IMVI melanoma is 28.6%; in the experiment with SK-MEL-28 melanoma, 60.2%.

Take `CCNc1ncnc2n[nH]nc12`: the growth in the experiment with HCT-15 colon is 98.4%; in the experiment with HT29 colon it was 100%; with SNB-19 CNS, 96.4%; in the experiment on PC-3 prostate it was 82.3%; in the experiment with UACC-62 melanoma, 99.3%; in the experiment with LOX IMVI melanoma, 102%. Further, the growth with SK-MEL-28 melanoma was 107%.

For `CCn1cc(/C=C2\Oc3cc(OCC#N)ccc3C2=O)c2cc(OC)ccc21`, the growth in the experiment on HCT-15 colon was 21.5%; with HT29 colon, 5.44% (active); in the experiment with SNB-19 CNS it was 29.8%; with U251 CNS, 24.2%; in the experiment on PC-3 prostate, 16.7%; in the experiment with SK-MEL-5 melanoma, 24.6%. Besides, the growth in the experiment with UACC-62 melanoma was 44.6%; with LOX IMVI melanoma it was 33.1%.

With `COc1cccc(C2CC(c3cc(OC)c(OC)c(OC)c3)=NN2)c1` (stereo not drawn), the growth was 67.3% in the experiment with HCT-15 colon; 37.1% in the experiment with HT29 colon; 77.2% in the experiment with SNB-19 CNS; 85.6% in the experiment on U251 CNS; 69.1% in the experiment on PC-3 prostate; 83.7% with SK-MEL-5 melanoma. Also, the results for the growth with UACC-62 melanoma, with LOX IMVI melanoma and in the experiment with SK-MEL-28 melanoma were 82.4%, 61% and 101%, respectively.

For `Oc1ccc(O)c(-[n+]2ccccc2)c1`, the growth with HCT-15 colon is 105%; in the experiment with HT29 colon, 93.6%; in the experiment on SNB-19 CNS it was 100%; in the experiment with U251 CNS, 97.1%; with PC-3 prostate it was 92.5%; in the experiment with SK-MEL-5 melanoma it was 97.7%. Also, the growth was 103% in the experiment on UACC-62 melanoma, 95.7% in the experiment with LOX IMVI melanoma and 116% in the experiment with SK-MEL-28 melanoma.

Take `CCCc1nn2c(CCC(=O)c3nc4ccc([N+](=O)[O-])cc4[nH]3)nnc2s1`: the growth was 100% in the experiment with HCT-15 colon; 106% with HT29 colon; 109% in the experiment on SNB-19 CNS; 108% in the experiment with U251 CNS; 100% with PC-3 prostate; 119% in the experiment with SK-MEL-5 melanoma. Also, the growth in the experiment on UACC-62 melanoma is 98.7%; with LOX IMVI melanoma, 95.5%; in the experiment with SK-MEL-28 melanoma it was 103%.

As to `CC(C)(C)NC(C1=CC(C)(C)c2ccccc2C1=O)c1ccccc1` (stereo not drawn), the growth in the experiment with HCT-15 colon is -58.7% (active); in the experiment with HT29 colon it was -60.2% (active); in the experiment with SNB-19 CNS it was 25%; in the experiment with U251 CNS, -67.7% (active); with PC-3 prostate it was -79% (active); in the experiment on SK-MEL-5 melanoma, 3.82% (active). The growth in the experiment on UACC-62 melanoma is -23.5% (active); with LOX IMVI melanoma it was -66% (active); in the experiment with SK-MEL-28 melanoma it was -10.5% (active).

For `O=C(NCCNc1nccc(-c2c(-c3cccc(O)c3)nc3sccn23)n1)c1ccccc1O`, the growth in the experiment on HCT-15 colon was 54.5%; in the experiment on HT29 colon it was 49.2%; with SNB-19 CNS, 90.2%; in the experiment on U251 CNS, 61.6%; in the experiment on PC-3 prostate, 51.1%; in the experiment with SK-MEL-5 melanoma, 22.7%. The growth in the experiment with UACC-62 melanoma was 0.528% (active); in the experiment with LOX IMVI melanoma, 33.5%; with SK-MEL-28 melanoma, 41.4%.

Consider `Nc1nc(-c2cc3c(cc2Cl)NC(=O)/C3=C/c2ccc(Cl)cc2)cs1`, for which the growth in the experiment on HCT-15 colon was 49.6%; in the experiment with HT29 colon, 35.6%; with SNB-19 CNS, 31.2%; with U251 CNS, 21.8%; in the experiment with PC-3 prostate, 32.6%; in the experiment on SK-MEL-5 melanoma, 6.5% (active). The growth was 36% in the experiment with UACC-62 melanoma and 12.6% in the experiment with LOX IMVI melanoma.

As for `CCOC(=O)CSc1nnc(-c2cc3c([nH]c4ccccc43)c(-c3cccc(O)c3)n2)n1-c1ccc(C)cc1`, the growth in the experiment on HCT-15 colon is 42.7%; in the experiment on HT29 colon, 43%; in the experiment with SNB-19 CNS it was 97.3%; in the experiment on U251 CNS, 54.9%; in the experiment with PC-3 prostate, 15.1%; with SK-MEL-5 melanoma, 94.1%. The figures for the growth in the experiment on UACC-62 melanoma, in the experiment on LOX IMVI melanoma and in the experiment with SK-MEL-28 melanoma were 85.2%, 32.6% and 79.9%, respectively.

For `O=C(CNc1cccnc1)Nc1ccc(C(=O)/C=C/c2ccc(Cl)cc2)cc1`, the growth with HCT-15 colon is 88.6%; with HT29 colon, 90%; in the experiment on SNB-19 CNS it was 101%; in the experiment on U251 CNS it was 82.1%; in the experiment with PC-3 prostate it was 89.4%; in the experiment on SK-MEL-5 melanoma it was 91.1%. Also, the growth in the experiment on UACC-62 melanoma was 84.9%; in the experiment on LOX IMVI melanoma, 86%; in the experiment with SK-MEL-28 melanoma, 96.4%.

The record behind these values is PubChem BioAssay (NCI).
